According to PubChem BioAssay (NCATS):
Inconclusive results are not listed. The source made the active and inactive calls. Calls come from the whole dose curve; as a rule, active = well fitted curve in the direction sought with a large enough effect; inconclusive = small, poorly fitted or top-dose-only effect, or another doubt; inactive = no such curve, though single readings can be large; an effect the other way counts as inactive or inconclusive.

What was measured:
[1] = test system: CRL-7250; experiment: Cytotoxic Profiling of Annotated Libraries Using Quantitative High-Throughput Screening (AID 1296008); conditions: Five cell lines viability, CellTiter-Glo ATP luminescence, 48-72 h; max response: active compounds read low; note: nearly all actives have a fitted effect of over 60% in size; for max response: % is set by controls: 0 for no effect and ±100 for the full control effect
Method in brief: (§1)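 Compounds were pin-transferred onto cells and incubated 48 or 72 hr at 37 degree Celsius, 95% humidity. CellTiter-Glo was added, plates sat 10 min at room temperature, then ATP-coupled luminescence was imaged as the viability read-out.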

[2] = test system: HEK293; experiment: as above; conditions: Five cell lines viability, CellTiter-Glo ATP luminescence, 48-72 h; max response: active compounds read low
Method in brief: as §1

[3] = test system: HaCat; experiment: as above; conditions: Five cell lines viability, CellTiter-Glo ATP luminescence, 48-72 h; max response: active compounds read low
Method in brief: as §1

[4] = test system: KB-3-1; experiment: as above; conditions: Five cell lines viability, CellTiter-Glo ATP luminescence, 48-72 h; max response: active compounds read low
Method in brief: as §1

[5] = test system: NIH3T3; experiment: as above; conditions: Five cell lines viability, CellTiter-Glo ATP luminescence, 48-72 h; max response: active compounds read low
Method in brief: as §1

[6] = test system: HACAT; experiment: qHTS assay to identify novel small-molecules to repurpose for Merkel cell carcinoma treatment (AID 1296009); conditions: MCC and control cell lines, CellTiter-Glo viability, 72 h; at 44.8 µM (top of the series) unless noted; note: nearly all actives have a fitted effect of over 60% in size
Method in brief: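 Cells exposed to NPC (8-point) and MIPE (11-point) compound dilutions for 72 hr at 37 degree celsius; viability read by CellTiter-Glo luminescence, normalized to no-cell and DMSO in-plate controls.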

[7] = test system: C33A; experiment: Primary qHTS to identify gynecologic anti-cancer compounds using libraries of approved drugs and bioactive compounds (AID 1345084); conditions: Gynecologic cancer cell panel viability, ATPlite luminescence, 48 h; series mostly up to 57.5 µM; note: % is set by controls: 0 for no effect and ±100 for the full control effect; nearly all actives have a fitted effect of over 55% in size
Method in brief: (§2)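 Cytotoxicity screen measuring ATP content by luciferase luminescence. Each compound is applied at five concentrations for 48 h at 37 C with 5% CO2.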

[8] = test system: CAOV3; experiment: as above; conditions: Gynecologic cancer cell panel viability, ATPlite luminescence, 48 h; series mostly up to 57.5 µM
Method in brief: as §2

[9] = test system: CASKI; experiment: as above; conditions: Gynecologic cancer cell panel viability, ATPlite luminescence, 48 h; series mostly up to 57.5 µM
Method in brief: as §2

[10] = test system: Es-2; experiment: as above; conditions: Gynecologic cancer cell panel viability, ATPlite luminescence, 48 h; series mostly up to 57.5 µM
Method in brief: as §2

[11] = test system: HeLa; experiment: as above; conditions: Gynecologic cancer cell panel viability, ATPlite luminescence, 48 h; series mostly up to 57.5 µM
Method in brief: as §2

[12] = test system: Hek293T; experiment: as above; conditions: Gynecologic cancer cell panel viability, ATPlite luminescence, 48 h, control line for the selectivity index; series mostly up to 57.5 µM
Method in brief: as §2

[13] = test system: JEG-3; experiment: as above; conditions: Gynecologic cancer cell panel viability, ATPlite luminescence, 48 h; series mostly up to 57.5 µM
Method in brief: as §2

C=C1CC23CC1CCC2C12OC(=O)C(C)(C(O)CC1O)C2C3C(=O)O (stereo unspecified)
inactive: max response [1] -0.83% | max response [2] -15.6% | outcome [3] | max response [4] 1.34% | max response [5] -6.25% | outcome [6] | Potency [7] | Potency [8] | outcome [9] | Potency [10] | Potency [11] | Potency [12] | Potency [13]

COC(=O)C1=CO[C@@H](O[C@@H]2O[C@H](CO)[C@@H](O)[C@H](O)[C@H]2O)C2C1CC(O)C2C (stereo partly specified)
inactive: max response [1] -13.7% | max response [2] 0.336% | outcome [3] | outcome [4] | max response [5] -5.32% | outcome [6] | Potency [7] | Potency [8] | outcome [9] | Potency [10] | Potency [11] | Potency [12] | Potency [13]

CC1(C)C(=O)CCC2(C)C1C(O)C=C1COC(=O)C12O (stereo unspecified)
inactive: max response [1] -15.2% | max response [2] -3.58% | outcome [3] | max response [4] 7.63% | max response [5] -3.93% | outcome [6] | Potency [7] | Potency [8] | outcome [9] | Potency [10] | Potency [11] | Potency [12] | Potency [13]

CC1C(O)C(O)C2C(C(=O)OCCc3ccc(O)cc3)=COC(O[C@@H]3O[C@H](CO)[C@@H](O)[C@H](O)[C@H]3O)C12 (stereo partly specified)
inactive: outcome [1] | max response [2] -0.685% | outcome [3] | max response [4] -9.14% | max response [5] 2.97% | outcome [6] inactive [at 17.4 µM] | Potency [7] | Potency [8] | outcome [9] | Potency [10] | Potency [11] | Potency [12] | Potency [13]

CC(=O)NC(Cc1c[nH]c2ccccc(=O)c12)C(=O)O (stereo unspecified)
inactive: max response [1] -6.01% | max response [2] 1.04% | outcome [3] | outcome [4] | max response [5] 1.4% | outcome [6] | Potency [7] | Potency [8] | outcome [9] | Potency [10] | Potency [11] | Potency [12] | Potency [13]

C[C@@H]1CCC2C(C)(C)[C@H](O)[C@H](O)C[C@]2(C)[C@@]12Cc1c(O)cc3c(c1O2)CN(CCCC(=O)O)C3=O (stereo partly specified)
inactive: max response [1] -7.06% | max response [2] -1.57% | outcome [3] | max response [4] 3.58% | max response [5] 4.1% | outcome [6] inactive [at 17.4 µM] | Potency [7] | Potency [8] | outcome [9] | Potency [10] | Potency [11] | Potency [12] | Potency [13]

CC(C)[C@](O)(c1ccc2cc(OC(F)F)c(OC(F)F)cc2c1)c1cn[nH]n1
inactive: outcome [1] | max response [2] -21.3% | outcome [3] | max response [4] -6.26% | max response [5] 1.17% | outcome [6] | Potency [7] | Potency [8] | outcome [9] | Potency [10] | Potency [11] | Potency [12] | Potency [13]

CC(C)c1c(NC(=O)Nc2ccc(Cl)cc2)c(=O)n(-c2ccccc2)n1C
inactive: max response [1] -6% | max response [2] -5.54% | outcome [3] | max response [4] -6.5% | max response [5] -1.6% | outcome [6] | Potency [7] | Potency [8] | outcome [9] | Potency [10] | Potency [11] | Potency [12] | Potency [13]

CC(C)c1ccc2c(c1)C(=O)CC1C(C)(C(=O)O)CCCC21C (stereo unspecified)
inactive: max response [1] -5.24% | max response [2] -1.52% | outcome [3] | max response [4] -0.919% | max response [5] -2.58% | outcome [6] | Potency [7] | Potency [8] | outcome [9] | Potency [10] | Potency [11] | Potency [12] | Potency [13]

CCOC(=O)COc1ccc2c(c1)C[C@@H](NC[C@H](O)c1cccc(Cl)c1)CC2
inactive: outcome [1] | max response [2] 4.31% | outcome [3] | max response [4] 7.38% | max response [5] 1.73% | outcome [6] | Potency [7] | Potency [8] | outcome [9] | Potency [10] | Potency [11] | Potency [12] | Potency [13]

CC(NC(=O)c1ccccc1N)C(=O)O (stereo unspecified)
inactive: max response [1] 2.02% | max response [2] 4.67% | outcome [3] | max response [4] 9.06% | max response [5] 0.106% | outcome [6] | Potency [7] | Potency [8] | outcome [9] | Potency [10] | Potency [11] | Potency [12] | Potency [13]

C=C1CC[C@H]2[C@@](C)(CCC(O)[C@@]2(C)CO)[C@@H]1/C=C/C(=C\C(=O)O)C(=O)O (stereo partly specified)
inactive: max response [1] -1.65% | max response [2] -0.745% | outcome [3] | outcome [4] | max response [5] -1.97% | outcome [6] | Potency [7] | Potency [8] | outcome [9] | Potency [10] | Potency [11] | Potency [12] | Potency [13]
